Screening results as filed in PubChem.
Wnt bcat act – activators of Wnt/beta-catenin signaling. Wnt/beta-catenin reporter cell assay, activator, plate reader. activation, % at 9.35 µM. actives 1.2% (n = 300,000). AID 743398; in the data active = activation above about 30%, passing the limit was not always enough; inconclusive = no clear call, values can overlap the other calls;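 also: 0% = neutral control wells and 100% = positive control wells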
MITF TRPM1 HTS – MITF TRPM1 promoter activation in melanoma cells; SK-MEL-5 TRPM1-promoter luciferase, 24 h; % of positive control, neutral wells = 0; activation, % at 12.5 µM; actives 0.75% (n = 300,000); AID 588334;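 active = mean activation of at least 80% with every replicate also reaching 80%; inconclusive = mean reaches 80% but some replicate falls short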;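 also: 0% = neutral control wells and 100% = parthenolide positive control wells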
HSF-1 act – increases HSF-1 driven luciferase reporter signal. NIH3T3-HGL HSF-1 luciferase reporter, MG132, 8 h; 100% = twice DMSO control signal. activation, % at 9 µM. actives 1.7% (n = 300,000);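 active = mean replicate activation of at least 50% with a set share of replicates each reaching 50%; inconclusive = only one of those two conditions met; inactive = mean below 50% and too few replicates reaching it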;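 also: 0% = median of the neutral control wells and 100% = twice that signal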
esBAF inh – SWI/SNF esBAF complex inhibition; mouse ES cells, Bmi1-luciferase knock-in reporter, 24 h; 100% = twice the neutral-well signal; reporter increase, % at 12.5 µM; actives 2% (n = 350,000); AID 602393; in the data active = activation above about 40%; inconclusive = no clear call, values can overlap the other calls;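 also: 0% = median of the plate's neutral control wells and 100% = double that signal; a rise in the Bmi1 reporter signal indicates esBAF inhibition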
HSF1 inhib – HSF1 inhibition; AID 2098; NIH3T3-HGL HSE-luciferase, MG132-induced, luminescence 8 h; stronger effect = lower value; actives 0.77% (n = 300,000); activity change, negative = inhibition, % at 7.5 µM (by protocol);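 active = more than half of replicate wells show activity change below -50%, luminescence cut by over half; inconclusive = some wells, but at most half, below -50%; inactive = no replicate well below -50%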;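 also: luciferase reports HSF-1 transcriptional activity via heat shock element; 0% = median of DMSO wells and -100% = zero luminescence signal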
The depositor's hits bear a star. A selection: hits, their analogues and other compounds. The true share with any hit is near 3.8%.

What do the screens show for `Cc1ccc(C(=O)NCCc2c[nH]c3ccccc23)c(C)c1`?
Wnt bcat act: 23.9; MITF TRPM1 HTS: 76.3; HSF-1 act: 39.8; esBAF inh: 70.7*; HSF1 inhib: 15.9

Results for Cc1ccc(/C=N/N(Cc2ccccc2)c2ccccc2)o1 ?
Wnt bcat act: -4.7; MITF TRPM1 HTS: 6.2; HSF-1 act: 106.2*; HSF1 inhib: 59.6

Results for CC(C)NC(=O)Nc1ccc2c(c1)C(=O)N([C@H](C)CO)C[C@@H](C)[C@H](CN(C)S(=O)(=O)c1cn(C)cn1)O2 ?
esBAF inh: 3.4

How did Cc1cc(NC2CCCC2)n2nc(C)c(-c3ccccc3)c2n1 do in these assays?
Wnt bcat act: 5.6; MITF TRPM1 HTS: 100.1*; HSF-1 act: 52.1*; esBAF inh: inconclusive; HSF1 inhib: 8.6

Results for CN1C(=O)c2cc(NC(=O)c3ccccc3F)ccc2OC[C@H]2O[C@H](CC(=O)NCc3ccc4c(c3)OCO4)CC[C@H]21 ?
esBAF inh: -1.4

How did CCn1cnc2cc(NCc3cccs3)ccc21 do in these assays?
Wnt bcat act: 2.5; MITF TRPM1 HTS: 21.2; HSF-1 act: 1.7; esBAF inh: 30.7; HSF1 inhib: 5.6

What do the screens show for `O=C(Nc1ccccc1Cl)c1cccs1`?
MITF TRPM1 HTS: 35.2; HSF-1 act: 1.8; esBAF inh: 14.8; HSF1 inhib: 3.3

Results for COc1ccc(-c2coc3cc(OC4OC(CO)C(O)C(O)C4O)cc(O)c3c2=O)cc1 (stereo not given) ?
Wnt bcat act: 56.5*; MITF TRPM1 HTS: inconclusive; esBAF inh: 20.2

Results for CCOc1ccc(NC(=O)CSc2nccn2C)cc1 ?
Wnt bcat act: 6.3; MITF TRPM1 HTS: 56.2; HSF-1 act: 27.5; esBAF inh: inconclusive; HSF1 inhib: 16.1

Results for Cc1ccc(S(=O)(=O)Nc2ccc3c(c2)C(=O)N([C@H](C)CO)C[C@@H](C)[C@@H](CN(C)CC2CCCCC2)OCCCC[C@@H](C)O3)cc1 ?
esBAF inh: -5.0

How did COC(=O)c1ccccc1NC(=O)c1noc2c1CCCC2 do in these assays?
MITF TRPM1 HTS: -2.6; HSF-1 act: 19.3; esBAF inh: -4.4; HSF1 inhib: 9.0

How did C[C@@H]1CCCCO[C@@H](CN(C)S(=O)(=O)c2ccccc2)[C@H](C)CN([C@H](C)CO)C(=O)c2cc(NC(=O)c3ccccc3)ccc2O1 do in these assays?
esBAF inh: 3.3

Results for Cc1[nH]n(CCC#N)c(=O)c1CC(=O)N1CCN(c2ccccc2)CC1 ?
MITF TRPM1 HTS: -2.3; HSF-1 act: -65.3; esBAF inh: -1.4; HSF1 inhib: -53.7*

What do the screens show for `O=C(C[C@H]1C[C@H]2c3cc(NS(=O)(=O)c4ccc(F)cc4)ccc3O[C@H]2[C@@H](CO)O1)NC1CCCCC1`?
esBAF inh: 12.3

How did C/C(CC(=O)NCc1ccccc1Cl)=N/NC(=O)c1ccccn1 do in these assays?
Wnt bcat act: -0.6; MITF TRPM1 HTS: 11.5; HSF-1 act: 24.5; esBAF inh: 44.4*; HSF1 inhib: 7.6

Results for CC(C)Sc1nc2ccccc2[nH]1 ?
Wnt bcat act: 2.6; MITF TRPM1 HTS: 3.1; HSF-1 act: -4.0; HSF1 inhib: -7.3

Results for CCC(=O)N1[C@@H]2c3cccc(=O)n3C[C@@H]2[C@@H](CO)[C@@H]1C(=O)NCc1ccccc1F ?
esBAF inh: -1.0

What do the screens show for `CCc1ccc2nc(N)sc2c1`?
Wnt bcat act: 1.0; MITF TRPM1 HTS: 56.7; HSF-1 act: 19.7; HSF1 inhib: 16.3

Results for O=C(Nc1ccccc1Cl)c1cc2ccccc2o/c1=N\O ?
Wnt bcat act: 13.0; MITF TRPM1 HTS: 0.1; HSF-1 act: 72.4*; esBAF inh: 34.3; HSF1 inhib: 35.0

Results for Cc1c(C(=O)Nc2ccc3c(c2)OCCO3)sc2nc(-c3ccccc3)cn12 ?
Wnt bcat act: 26.0; MITF TRPM1 HTS: -35.6; HSF-1 act: 34.5; esBAF inh: 14.6; HSF1 inhib: 11.5

How did Clc1cccc2sc(-c3nnc(-c4ccccc4)o3)c(Cl)c12 do in these assays?
MITF TRPM1 HTS: 34.9; HSF-1 act: 27.4; esBAF inh: 43.8*; HSF1 inhib: 20.0

What do the screens show for `O=C(c1ccccc1)C(c1ccccc1)c1ccccc1`?
Wnt bcat act: -0.7; MITF TRPM1 HTS: -2.7; HSF-1 act: 15.5; esBAF inh: -0.2; HSF1 inhib: 0.0

What do the screens show for `CCOC(=O)c1c(CN2CCN(Cc3ccccc3)CC2)n(C)c2cc(Br)c(OC)cc12`?
Wnt bcat act: -6.1; MITF TRPM1 HTS: 5.3; HSF-1 act: 7.6; esBAF inh: -7.1; HSF1 inhib: 1.5

How did CC=Cc1ccc2n(c1=O)C[C@H]1[C@H](CO)[C@@H](C(=O)NCCC)[C@@H]2N1C(=O)c1ccccc1F (mixture of isomers) do in these assays?
esBAF inh: 2.1

Results for COCCn1c(COc2ccc(C)cc2)nc2ccccc21 ?
Wnt bcat act: -0.2; MITF TRPM1 HTS: 33.8; HSF-1 act: 45.9; esBAF inh: 64.1*; HSF1 inhib: 40.9

How did Cc1ccc(C(=O)CC(=O)c2cccc(F)c2)c(O)c1 do in these assays?
HSF-1 act: 8.3; esBAF inh: 46.2*; HSF1 inhib: 11.4

How did CC(=O)c1ccc(OCC(=O)N2CCCC2c2ccc3c(c2)OCCCO3)cc1 (stereo not given) do in these assays?
Wnt bcat act: -0.8; MITF TRPM1 HTS: 8.0; esBAF inh: 2.8

How did Cc1ccc(SCCN2CCC(C(C)(C)C)CCC2=O)cc1 (stereo not given) do in these assays?
Wnt bcat act: 8.8; MITF TRPM1 HTS: 46.4; HSF-1 act: 21.9; esBAF inh: 25.3; HSF1 inhib: 18.1

How did Cc1n[nH]c(C)c1S(=O)(=O)N(CC(=O)N1CCc2ccccc21)c1ccc(C(C)C)cc1 do in these assays?
Wnt bcat act: -1.0; MITF TRPM1 HTS: -19.7; HSF-1 act: 75.0*; esBAF inh: 5.3; HSF1 inhib: 62.1

Results for C[C@H](O)C#Cc1cnc2c(c1)C(=O)N([C@H](C)CO)C[C@@H](C)[C@@H](CN(C)Cc1ccccn1)O2 ?
esBAF inh: -4.4

How did CC(C)(C)c1ccc(OCCCC(=O)N2CCOCC2)cc1 do in these assays?
Wnt bcat act: 14.4; MITF TRPM1 HTS: 44.2; HSF-1 act: 24.7; esBAF inh: 66.4*; HSF1 inhib: 12.5

What do the screens show for `O=C(/C=C/c1ccco1)NC(=S)Nc1nc(-c2ccc3ccccc3c2)cs1`?
Wnt bcat act: 2.1; MITF TRPM1 HTS: 1.8; HSF-1 act: 135.9*; HSF1 inhib: 94.2

Results for COc1ccc(OC)c(S(=O)(=O)N2Cc3ccccc3CC2C(=O)Nc2nccs2)c1 (stereo not given) ?
MITF TRPM1 HTS: 39.9; esBAF inh: 50.8*

What do the screens show for `O=C1C(Nc2ccccc2)=C/C(=N/S(=O)(=O)c2cccs2)c2ccccc21`?
MITF TRPM1 HTS: -94.9; HSF-1 act: -95.1; esBAF inh: 21.3; HSF1 inhib: -94.3*
